Assay results taken from ChEMBL document CHEMBL1157539, “Thousands of chemical starting points for antimalarial lead identification” (Nature, 2010).
“And” between values parts separate entries of the source, which are not always exact repeats. Equal values may be shown once.

test system: Plasmodium falciparum; assay: GSK_TCMDC: Inhibition of Plasmodium falciparum 3D7 in whole red blood cells, using parasite LDH activity as an index of growth. Test compounds present at 2uM; type: functional

| SMILES | Inhibition |
| --- | --- |
| COCCNCc1ccc(-c2ccc(CN(C(=O)NC3CCCCC3)C3CCN(Cc4ccccc4)CC3)cc2)cc1.O=C(O)C(F)(F)F | 94% |
| O=C(Nc1ccccc1OC(F)(F)F)NC1CCC(CN2CCC(c3c[nH]c4ccccc34)CC2)CC1 (stereo not given) | 100% and 99% |
| CC(=O)N(Cc1cccc(-c2cccc(CNCc3ccc4c(c3)OCO4)c2)c1)C1CCN(Cc2ccccc2)CC1.O=C(O)C(F)(F)F | 95% |

test system: Plasmodium falciparum; assay: GSK_TCMDC: Inhibition of Plasmodium falciparum Dd2 in whole red blood cells, using parasite LDH activity as an index of growth. Test compounds present at 2uM; type: functional

| SMILES | Inhibition [%] |
| --- | --- |
| CC[C@H]1CN2CC[C@@H]1C[C@H]2[C@H](O)c1cc(-c2cccnc2)nc2ccc(OC)cc12.Cl | 99 |
| Cc1[nH]c2cc(F)ccc2c1C1=CCN(CCCCC2(C)C(=O)Nc3c(F)cccc32)CC1 (stereo not given) | 89 |
| CCCCCc1cc(O)c2c3c(c(=O)oc2c1)CN(C)CC3 | 99 |
| Oc1ccccc1CNCC(O)c1cc(C(F)(F)F)cc(C(F)(F)F)c1 (stereo not given) | 100 |
| CN(c1ccnc(Nc2ccc(CS(C)(=O)=O)cc2)n1)C1CCN(Cc2ccccc2)CC1 | 9 |
| Cl.Cl.c1ccc2c(NCCCCCCNc3c4ccccc4nc4ccccc34)c3ccccc3nc2c1 | 80 |
| CCCCCC(C)C(C)c1cc(O)c2c(c1)OC(C)(C)c1cnccc1-2.Cl (stereo not given) | 74 |
| O=C(O)c1ccc2nc(-c3ccc(-c4ccccc4)cc3)n(C3CCN(Cc4ccc(-c5ncc[nH]5)cc4)CC3)c2c1 | 99 |
| Cc1cc(N(C)C2CCN(C)CC2)nc(Nc2ccc(Br)cc2)n1 | 92 |
| COCCNCc1ccc(-c2ccc(CN(C(=O)Nc3ccccc3)C3CCN(Cc4ccccc4)CC3)cc2)cc1.O=C(O)C(F)(F)F | 39 |
| O=C(/C=C/c1ccc(Cl)c(Cl)c1)N1CCC(CN2C3CCC2CC(c2c[nH]c4ccccc24)C3)CC1 (stereo not given) | 66 |
| CC(=O)Nc1ccc(OCCN(CC(C)C)c2ccc(C#N)c(C(F)(F)F)c2)c(Cl)c1 | 94 |
| CC[C@H]1CN2CC[C@H]1C[C@H]2[C@H](O)c1cc(-c2ccccc2F)nc2ccc(OC)cc12.Cl | 98 |
| O=C(/C=C/c1cc(F)cc(C(F)(F)F)c1)N1CCC(CN2CCC(c3c[nH]c4ccccc34)CC2)CC1 | 74 |
| S=C(Nc1ccccc1Cl)NC1CCC(CN2CCC(c3c[nH]c4ccccc34)CC2)CC1 (stereo not given) | 12 |
| CS(=O)(=O)Nc1ccc2[nH]cc(C3CCN(CC4CCN(C(=O)/C=C/c5ccc(Cl)c(Cl)c5)CC4)CC3)c2c1 | 92 |

| SMILES | Inhibition [%] |
| --- | --- |
| CCCc1c(C(=O)NC2CCC(CN3CCC(c4c[nH]c5ccccc45)CC3)CC2)cnn1-c1ccccc1 (stereo not given) | 7 |
| CC[C@H]1CN2CC[C@H]1C[C@H]2[C@@H](O)c1cc(OCCCN(C)C)nc2ccc(OC)cc12 | 8 |
| O=c1c2ccccc2nc(/C=C/c2ccc([N+](=O)[O-])cc2)n1-c1ccccn1 | 96 |
| CC[C@H]1CN2CC[C@@H]1C[C@H]2[C@H](O)c1cc(N2CCC(c3ccccc3)CC2)nc2ccc(OC)cc12 | 98 |
| S=C(NCC1CCCCC1)NC1CCC(CN2CCC(c3c[nH]c4ccccc34)CC2)CC1 (stereo not given) | 10 |
| O=C(NCc1ccc(S(=O)(=O)N2CCC(CN3CCC(c4c[nH]c5ccccc45)CC3)CC2)s1)c1ccccc1 | 21 |
| O=C(c1cc(C(=O)NCc2ccc(Cl)cc2)c(=O)n(Cc2ccc(Cl)cc2)c1)c1cc(Cl)ccc1O | 4 |
| CN(c1cc(NC(=O)c2ccccc2)ccn1)C1CCN(Cc2cccc(F)c2)CC1.O=C(O)C(F)(F)F | 94 |
| Cc1[nH]c2ccccc2c1C1=CCN(CCCCC23CCCc4cccc(c42)NC3=O)CC1 (stereo not given) | 91 |
| Oc1ccc(CN2CCN(CCOC(c3ccccc3)c3ccccc3)CC2)cc1Cl | 77 |
| O=C(NC1CCC(CN2CCC(c3c[nH]c4ccccc34)CC2)CC1)c1cn(Cc2ccccc2)c2ccccc12 (stereo not given) | 48 |
| O=C(Nc1ccc(Oc2ccccc2)cc1)N1CCC(CN2CCC(c3c[nH]c4ccccc34)CC2)CC1 | 59 |
| C/C=C1/CN2CC[C@H]1C[C@H]2[C@H](O)c1ccnc2ccc(OC)cc12 | 45 |
| CCCCCCc1cc(O)c2c3c(c(=O)oc2c1)CCN(C)C3 | 66 |
| CC(C)CN1CCC(N(C)c2cc(NC(=O)c3cccc(F)c3)ccn2)CC1.O=C(O)C(F)(F)F | 10 |
| CNC(=O)c1ccc2[nH]cc(C3CCN(CC4CCC(NC(=O)/C=C/c5ccc(Cl)c(Cl)c5)CC4)CC3)c2c1 (stereo not given) | 90 |
